What follows are compounds tested against Shiga toxin 2 (Escherichia coli O157:H7) (UniProt P09385+P09386) (assay: E. coli 0.157:H7 Shiga Toxin SOP - stx2 screening assay). Settings: 30 µM.
Format: functional
Design: scale not given: direction of the effect not stated beside the values

Point of comparison: CCc1cnc(CN(C(C)=O)C2CCN(CCS(C)(=O)=O)C2)o1 (stereo not given), Percent Effect -0.798%. Against it:
- O=C(c1ccc[nH]1)N1CCCC2(CCN(c3ccsc3)C2=O)C1 (stereo not given) — higher, 3.06%
- CC(=O)NCCNC(=O)c1cnc(-c2ccccc2)nc1 — lower, -11.3%
- NC(=O)CN1CCC(NC(=O)Nc2nccs2)CC1 — lower, -29.4%
- CC(=O)N(Cc1noc(C)n1)C1CCN(CCOc2ccccc2)C1 (stereo not given) — lower, -29.9%
- COC(=O)c1cccc(C(=O)N2CCN(c3cccc(C)c3C)CC2)n1 — lower, -18.6%
- COCC1CN(Cc2cc(C)on2)Cc2cn(C)nc21 (stereo not given) — lower, -2.41%
- Cc1nc(C2CCCN(C(=O)Cn3ccccc3=O)C2)no1 (stereo not given) — higher, 25.3%
- Cn1cnnc1C1CCCN(C(=O)NCCc2ccccc2F)C1 (stereo not given) — higher, 15.6%
- Cc1noc2nc(C3CCN(Cc4ccncc4)CC3)cc(C(F)F)c12 — lower, -67.8%
- Cc1nc(CN2CCOCC3(CCN(c4cccnc4)CC3)C2)cs1 — lower, -2.54%
- CSCCCNC(=O)Nc1cccc(-c2nccn2C)c1 — lower, -93.1%
- O=C(NC[C@]12COC[C@H]1CN(Cc1nccs1)C2)c1ccccc1 — lower, -14.5%
- CCc1nccn1C1CCCN(C(=O)c2ccc3c(c2)OCO3)C1 (stereo not given) — higher, 11.8%
- O=C(CN1CCC(c2cccc(F)c2)C1)NCc1ccco1 (stereo not given) — lower, -21.6%
- Cc1cccc(CN2CCc3nnc(CN4CCCC4=O)n3CC2)n1 — higher, 3.17%
- CCC(OC)C(=O)N1CCc2nc(NC)nc(C(=O)N3CCCC3)c2C1 (stereo not given) — lower, -1.38%
- Cc1ccc(-c2nc(CN3CCn4c(nnc4C4CC4)C3)cs2)o1 — lower, -88.7%
- O=C(NCC1CCOCC1)[C@H]1C[C@@H]2CCN(Cc3ccncc3)C[C@@H]2O1 — lower, -19.5%
- CC(=O)Nc1nc(CN2CCCCC2Cn2cccn2)cs1 (stereo not given) — lower, -4.08%
- CN(Cc1ncc[nH]1)S(=O)(=O)c1cccc(C(=O)N2CCOCC2)c1 — lower, -12.2%
- COc1ccc(F)cc1C(C)NC(=O)c1nnc(C)s1 (stereo not given) — lower, -5.21%
- Cc1ccc(S(=O)(=O)NC2CNC(=O)C2)cc1C (stereo not given) — higher, 9.86%
- COCC(=O)N1CCCC1c1cc(Nc2nnc(C)s2)nc(C)n1 (stereo not given) — lower, -14.2%
- Cc1cc(CNC(=O)NC(C)c2ccncc2)no1 (stereo not given) — lower, -40%
- CN(CC1CC1)c1ccc2ccc(C(=O)NCCN3CCOCC3)cn12 — lower, -88.6%
- Cc1nc(C(=O)N2CCC(Cc3cnc4[nH]ccc4c3)C2)co1 (stereo not given) — higher, 62.2%
- NC(=O)c1csc(C(=O)N2CCCCC2Cn2cccn2)c1 (stereo not given) — higher, 6.89%
- COc1ccc(NC(=O)N2CCN(c3ncccn3)CC2)cn1 — lower, -16.1%
- CN1CC(=O)N(c2ccccc2)CC12CCN(CC1CC1)C2 (stereo not given) — lower, -5.63%
- CN1C(=O)C(c2cccnc2)CC12CCN(C(=O)c1cccn1C)CC2 (stereo not given) — lower, -12.3%
- Cc1nc(C)n(C2CCCN(C(=O)c3sccc3C3CC3)C2)n1 (stereo not given) — higher, 10.4%
- O=S1(=O)COCCN1Cc1cccc(Cl)c1 — higher, 10.7%
- Cn1cc(CNCCn2cccn2)c(-c2cccnc2)n1 — higher, -0.247%
- Cc1ccc(-c2csc(N)c2C#N)cc1 — lower, -3.71%
- O=C(Cc1ccsc1)NCC1OCCc2cn(CC3CC3)nc21 (stereo not given) — lower, -11.5%
- O=C1N(CC2CC2)CCC12CCN(c1ncccn1)CC2 — lower, -4.25%
- O=C(c1cccnc1N1CCOCC1)N1CCCC(n2ccnc2)C1 (stereo not given) — higher, 31.6%
- NS(=O)(=O)N1CCc2ccc(NC(=O)Cc3ccc(F)cc3)cc21 — lower, -15%
- CN(C)C(=O)N1CCN(C(=O)C(c2ccccc2F)N(C)C)CC1 (stereo not given) — lower, -3.65%
